Assay results reported in PubChem BioAssay (NCI).
About 83,000 compounds went through this panel and 20% of them were active in at least one assay; those are over-represented in the sample as a whole.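 48-hour exposure, single concentration, 96-well plates; percent growth endpoint where 0 means no net growth. Active: below 10.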 A number with no mark means an inactive call. Activity calls are given as the source filed them.

Assays:
Test in all cases: NCI-60 one-dose screen, 48 h (100 = growth as untreated, 0 = no growth, -100 = all killed)
Settings in all cases: 10 µM
SR leukemia = tested on: SR leukemia
RPMI-8226 leukemia = tested on: RPMI-8226 leukemia
OVCAR-8 ovarian = tested on: OVCAR-8 ovarian
OVCAR-5 ovarian = tested on: OVCAR-5 ovarian
OVCAR-4 ovarian = tested on: OVCAR-4 ovarian
SK-OV-3 ovarian = tested on: SK-OV-3 ovarian
IGROV1 ovarian = tested on: IGROV1 ovarian
OVCAR-3 ovarian = tested on: OVCAR-3 ovarian
HS 578T breast = tested on: HS 578T breast
NCI/ADR-RES ovarian = tested on: NCI/ADR-RES ovarian

Compound | growth (SR leukemia) | growth (RPMI-8226 leukemia) | growth (OVCAR-8 ovarian) | growth (OVCAR-5 ovarian) | growth (OVCAR-4 ovarian) | growth (SK-OV-3 ovarian) | growth (IGROV1 ovarian) | growth (OVCAR-3 ovarian) | growth (HS 578T breast) | growth (NCI/ADR-RES ovarian)
Cc1noc2c(Cc3ccc([N+](=O)[O-])cc3)nn(CC(=O)N/N=C/c3ccc(Cl)cc3)c(=O)c12 | 88.6% | 84.7% | 20.1% | 73.7% | 7.98% (active) | 67.2% | 63.2% | 35.8% | 10% | 45.9%
O=C(CNc1nc(-c2ccccc2)cs1)Nc1ccc(Cl)cc1[N+](=O)[O-] | 7.61% (active) | 1.75% (active) | 10.8% | -52.2% (active) | 15.5% | -6.03% (active) | 8.13% (active) | -31.9% (active) | -18.3% (active) | -30.7% (active)
O=C(Cn1nc(-c2ccccc2)ccc1=O)NN1C(=O)c2ccccc2C1=O | 91.4% | 95.7% | 81.9% | 120% | 94.7% | 117% | 124% | 125% | 73.4% | 91.2%
O=C(CN1CCN(c2ncnc3c2cnn3-c2ccccc2)CC1)Nc1nncs1 | -28.9% (active) | -16.6% (active) | -21.4% (active) | -4.09% (active) | 13.6% | 28.1% | -41.8% (active) | -55.6% (active) | 3.92% (active) | -32.6% (active)
O=C(NC(=S)N1CCN(c2ncnc3c2cnn3-c2ccccc2)CC1)c1ccc(Cl)cc1 | 13.9% | 69.1% | 38.3% | 83.8% | 16.5% | 41.8% | 70.9% | 48.1% | 32.7% | 28.1%
COc1ccc(/C(CSc2nnc(-c3c[nH]c4ccccc34)n2-c2ccccc2)=N/O)cc1 | 10.9% | 9.81% (active) | 29.7% | 55% | 16.8% | 52.1% | 43.1% | 30.5% | 38.8% | 38.2%
COc1cc2c3c(n(CCCN4CCOCC4)c(=O)c2cc1OC)-c1nc2c(cc1C3=O)OCO2 | 12.5% | 18.7% | 30.3% | 37.2% | 6.71% (active) | -4.15% (active) | 36.7% | 8.69% (active) | 71.6% | 17.1%
O=c1oc2ccccc2cc1-c1csc(N=Nc2c(O)[nH]c3ccc(Br)cc23)n1 | 97.1% | 99.7% | 79.1% | 98.9% | 87.2% | 91.9% | 79.5% | 89.7% | 33.7% | 76.2%
O=c1[nH]c2ccccc2cc1CSc1ccc(Nc2nccc(-c3ccc4c(c3)OCO4)n2)cc1 | 81.7% | 81.3% | 75% | 98.3% | 27% | 116% | 103% | 50.7% | 41.3% | 83.7%
COc1ccc(/C=N/N=C(\C)c2ccc3c(c2)Nc2ccccc2S3)cc1O | 32.6% | 28.3% | 62.8% | 71.4% | 41.7% | 87.3% | 70.1% | 72.8% | 73.7% | 34.8%
O=C(CNc1nc(-c2ccccc2)cs1)Nc1ccc(Br)cc1 | -18.8% (active) | -5.37% (active) | -5.23% (active) | -96.3% (active) | -49.9% (active) | 8.41% (active) | -75.4% (active) | -77.7% (active) | 16.6% | -16.7% (active)
Cc1ccc(-c2nc(Nc3ccc(S(N)(=O)=O)cc3)c3ccccc3n2)cc1 | 14.6% | 29.2% | 63.2% | 68.9% | 61.7% | 114% | 66.7% | 61.9% | 90.1% | 54.7%
C/C(=N\N=C\c1ccc(Cl)c([N+](=O)[O-])c1)c1ccc2c(c1)Nc1ccccc1S2 | 44.1% | 33.3% | 6.83% (active) | 72.8% | 23.7% | 94.8% | 60.3% | 27.5% | 0.197% (active) | 11.7%
O=c1[nH]c2ccccc2cc1CSc1ccc(Nc2nccc(-c3ccc(C(F)(F)F)cc3)n2)cc1 | 64.7% | 69.5% | -25.9% (active) | 36% | -60.3% (active) | 79.5% | 35.7% | -61.1% (active) | -8.2% (active) | 11.9%
O=C(NO)c1ccc(CNC(=O)[C@H]2Cc3c([nH]c4ccccc34)[C@H](c3ccc(Cl)cc3)N2)cc1 | 17.2% | 16.9% | 16.1% | -6.43% (active) | 39.7% | -12.7% (active) | -24.6% (active) | 7.44% (active) | 6.12% (active) | 42%
O=C(N/C(=C1/OCCN1Cc1ccccc1)[P+](c1ccccc1)(c1ccccc1)c1ccccc1)c1ccccc1 | 8.3% (active) | 0.374% (active) | 16.5% | 67.3% | 21.2% | 23% | 2.86% (active) | -7.02% (active) | -2.64% (active) | 97.8%
O=C(CNc1nc(-c2ccccc2)cs1)Nc1ccccc1 | 4.25% (active) | 8.69% (active) | 10% | -67.4% (active) | 35% | 11.2% | -7.7% (active) | -12.1% (active) | 14.3% | -22.8% (active)
COc1ccc(-c2cc(C(=O)N=Nc3c(O)[nH]c4ccc(F)cc34)c3ccccc3n2)cc1 | 22.5% | 72.2% | 59.1% | 88.5% | 52% | 101% | 62.3% | 59.1% | 74% | 61.9%
CN1C(=O)N(C)C2SC(N/N=C/c3ccccc3)=NC21 (stereo not given) | 13.6% | 97.4% | 97.1% | 94.4% | 94.6% | 95.7% | 64.5% | 25.1% | 66.1% | 44.6%
CCOC(=O)c1sc(N/N=C(\C)c2ccc3c(c2)Nc2ccccc2S3)nc1C | 18.8% | 20.1% | 38.7% | 30.6% | 44.1% | 68.5% | 39.6% | 46.1% | 30.9% | 28.8%
COc1ccc(-c2nc(-c3ccccc3)c(-c3ccccc3)n2-c2ccc(S(=O)(=O)Nc3ncccn3)cc2)cc1OC | 68.9% | 60.3% | 90.2% | 82.8% | 87% | 95% | 85.5% | 90.1% | 50.9% | 96.7%
CC(=O)C1=C(C)NC(SCC(=O)Nc2ccc(S(=O)(=O)Nc3cc(C)on3)cc2)=NC1c1ccccc1 (stereo not given) | 94.1% | 99.8% | 107% | 109% | 100% | 101% | 114% | 107% | 95.6% | 103%
CCCCSc1nc(Nc2ccc(/C(C)=N/NC(N)=S)cc2)c(C#N)c(-c2ccc(OC)cc2)n1 | 40.2% | 67.8% | 11.8% | 130% | -43.9% (active) | 94.9% | 68.4% | -27.2% (active) | 20.3% | 25.8%
COc1cc(NC(=O)CSc2nnc(-c3ccc4nc(-c5ccc(Cl)cc5)[nH]c4c3)o2)cc(OC)c1OC | 48% | 21.3% | 42.1% | 132% | 61.9% | 101% | 73.8% | 71.8% | 50.6% | 99.8%
O=c1c2ccccc2nc(COc2ccccc2)n1/N=C/c1ccc(N2CCCC2)cc1 | 73.9% | 64.1% | 99% | 96.6% | 81.8% | 113% | 97.2% | 105% | 94.8% | 94.3%
O=C(Cc1ccc2c(c1)CN(C1CCC(=O)NC1=O)C2=O)NCc1cccc2ccccc12 (stereo not given) | 13.6% | 18% | -3.71% (active) | -11% (active) | -2.52% (active) | -7.7% (active) | -13.5% (active) | -22.3% (active) | -11.3% (active) | -18.5% (active)
